Data taken from PubChem BioAssay AID1159580 (chemical genetic matrix, 2015).
Among all 5,500 compounds or so, about 2,000 (36%) were called active. Another 18% or so got no clear call; they are omitted. Rule as the data show it: active = normalized growth mostly below about 0.91 (no sharp cut-off); inconclusive = no clear call, values can overlap the other calls; inactive = mostly above about 0.92. The list shows a part of the results.

Experiment: chemical genetic growth profiling, strain panel (AID 1159580);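 also: tested at 20 µM; growth read once vehicle control cultures reached saturation at 30 °C; 1 = growth at the plate median or of vehicle wells; lower values mean less growth of the strain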
Conditions: S. cerevisiae deletion strains, growth OD

Measured: normalized growth

COC(=O)c1c(C)cc(O)cc1O
inactive: locus YAL021C, strain ccr4, active compounds read low 1.02 | locus YAL026C, strain drs2, active compounds read low 1 | locus YAL030W, strain snc1, active compounds read low 1 | locus YBL061C, strain skt5, active compounds read low 1.02 | locus YBR009C, strain hhf1, active compounds read low 1 | locus YBR023C, strain chs3, active compounds read low 1.01 | locus YBR171W, strain sec66, active compounds read low 1 | locus YBR231C, strain swc5, active compounds read low 1.01 | locus YBR279W, strain paf1, active compounds read low 1.02 | locus YCL011C, strain gbp2, active compounds read low 1.01 | locus YCL016C, strain dcc1, active compounds read low 1.01 | locus YCL061C, strain MRC1, active compounds read low 1.01 | locus YCL069W, strain vba3, active compounds read low 0.999 | locus YCR088W, strain abp1, active compounds read low 0.994 | locus YDL005C, strain med2, active compounds read low 1.01 | locus YDL040C, strain nat1, active compounds read low 1 | locus YDR001C, strain nth1, active compounds read low 0.998 | locus YDR069C, strain doa4, active compounds read low 1.01 | locus YDR137W, strain rgp1, active compounds read low 1 | locus YDR159W, strain sac3, active compounds read low 1.02 | locus YDR195W, strain ref2 1.05 | locus YDR297W, strain sur2, active compounds read low 1.01 | locus YDR334W, strain swr1, active compounds read low 1.01 | locus YDR335W, strain msn5, active compounds read low 1.01 | locus YDR392W, strain spt3, active compounds read low 0.978 | locus YEL003W, strain gim4, active compounds read low 1.01 | locus YEL037C, strain rad23, active compounds read low 1.01 | locus YEL061C, strain CIN8 (second series), active compounds read low 1.01 | locus YER015W, strain faa2, active compounds read low 1 | locus YER016W, strain bim1, active compounds read low 1.01 | locus YER111C, strain swi4, active compounds read low 1.03 | locus YER155C, strain BEM2 (second series), active compounds read low 0.995 | locus YFR010W, strain ubp6, active compounds read low 1.02 | locus YGL167C, strain pmr1, active compounds read low 1.01 | locus YGL173C, strain kem1, active compounds read low 1.02 | locus YGL227W, strain vid30, active compounds read low 1 | locus YGL240W, strain doc1, active compounds read low 1 | locus YGL253W, strain hxk2, active compounds read low 1.01 | locus YHR013C, strain ard1, active compounds read low 1.03 | locus YHR027C, strain rpn1, active compounds read low 1.02 | locus YHR030C, strain SLT2, active compounds read low 0.994 | locus YHR079C, strain IRE1, active compounds read low 0.996 | locus YHR142W, strain chs7, active compounds read low 1 | locus YJL092W, strain hpr5, active compounds read low 0.998 | locus YJL095W, strain BCK1 (second series), active compounds read low 1 | locus YJL095W, strain BCK1, active compounds read low 0.984 | locus YJL115W, strain asf1, active compounds read low 1.01 | locus YJL129C, strain trk1, active compounds read low 1 | locus YJL154C, strain vps35, active compounds read low 1.01 | locus YJL164C, strain tpk1, active compounds read low 1.01 | locus YJL166W, strain qcr8, active compounds read low 0.998 | locus YJL187C, strain SWE1, active compounds read low 1.01 | locus YJR066W, strain TOR1, active compounds read low 0.948 | locus YKL160W, strain elf1, active compounds read low 1 | locus YKR026C, strain gcn3, active compounds read low 1 | locus YKR091W, strain srl3, active compounds read low 1.01 | locus YLL001W, strain dnm1, active compounds read low 1.02 | locus YLL026W, active compounds read low 0.996 | locus YLL041C, strain sdh2, active compounds read low 1.01 | locus YLR027C, strain aat2, active compounds read low 1.01 | locus YLR113W, strain HOG1, active compounds read low 1.03 | locus YLR221C, strain rsa3, active compounds read low 0.999 | locus YLR258W, strain gsy2, active compounds read low 1.01 | locus YLR262C, strain YPT6 (second series), active compounds read low 0.985 | locus YLR320W, strain mms22, active compounds read low 1.01 | locus YLR342W, strain FKS1, active compounds read low 1.01 | locus YLR357W, strain rsc2, active compounds read low 1.03 | locus YLR370C, strain arc18, active compounds read low 0.992 | locus YLR384C, strain iki3, active compounds read low 1.01 | locus YML120C, strain ndi1, active compounds read low 0.993 | locus YMR058W, strain fet3, active compounds read low 1.01 | locus YMR125W, strain sto1, active compounds read low 1.02 | locus YMR129W, active compounds read low 1.01 | locus YMR205C, strain PFK2, active compounds read low 1.01 | locus YMR231W, strain pep5, active compounds read low 1.01 | locus YNL071W, strain lat1, active compounds read low 0.987 | locus YNL183C, strain NPR1, active compounds read low 0.917 | locus YNL209W, strain ssb2, active compounds read low 1.01 | locus YNL248C, strain rpa49, active compounds read low 1.01 | locus YNL322C, strain KRE1 (second series), active compounds read low 1 | locus YNR049C, strain mso1, active compounds read low 1 | locus YOR001W, strain rrp6, active compounds read low 1 | locus YOR070C, strain gyp1, active compounds read low 1 | locus YOR080W, strain dia2, active compounds read low 1.01 | locus YOR083W, strain WHI5, active compounds read low 1.01 | locus YOR106W, strain vam3, active compounds read low 0.999 | locus YOR231W, strain MKK1, active compounds read low 0.987 | locus YOR265W, strain rbl2, active compounds read low 0.999 | locus YOR270C, strain vph1, active compounds read low 0.961 | locus YOR290C, strain snf2, active compounds read low 1.01 | locus YPL051W, strain arl3, active compounds read low 1 | locus YPL078C, strain atp4, active compounds read low 0.999 | locus YPL106C, strain sse1, active compounds read low 0.982 | locus YPL240C, strain hsp82, active compounds read low 0.996 | locus YPL256C, strain CLN2, active compounds read low 1.01
